Results from PubChem BioAssay (NCI).
The panel holds about 79,000 compounds, 15% with a hit somewhere; the sample as a whole holds those more often. Activity calls are given as the source filed them. Rule as the data show it: active = growth inhibition above about 70%; inactive = the rest.

Key:
[1] = NCI Yeast Anticancer Drug Screen. Data for the rad50 strain (AID 155);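 also: 0% = growth of vehicle-only cultures of the same strain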; conditions: S. cerevisiae rad50 strain growth inhibition; at 50.0 µM; active compounds read high
In short: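 Vehicle-treated cultures provide the reference for the growth inhibition reported for compound-exposed, repair-deficient yeast.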

[2] = NCI Yeast Anticancer Drug Screen. Data for the mec2-1 strain (AID 157); conditions: S. cerevisiae mec2-1 strain, at 50.0 µM, active compounds read high
In short: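 Cells of the genetically defined mec2-1 yeast strain are incubated with test compound. Inhibition of growth is calculated against vehicle-treated controls.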

[3] = NCI Yeast Anticancer Drug Screen. Data for the sgs1 mgt1 strain (AID 161);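 also: 0% = growth of cultures given vehicle only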; conditions: S. cerevisiae sgs1 mgt1 strain, at 50.0 µM, active compounds read high
In short: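 Inhibition of yeast growth, normalised to vehicle-treated controls, is reported for a strain bearing genetic alterations in DNA damage repair.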

[4] = NCI Yeast Anticancer Drug Screen. Data for the cln2 rad14 strain (AID 165);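 also: 0% = growth equal to vehicle treated cultures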; conditions: S. cerevisiae cln2 rad14 strain, at 50.0 µM, active compounds read high
In short: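 The screen exposed genetically defined yeast (cln2 rad14) to test compounds and scored growth inhibition relative to vehicle-treated controls.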

[5] = NCI Yeast Anticancer Drug Screen. Data for the bub3 strain (AID 167); conditions: S. cerevisiae bub3 mutant strain, at 50.0 µM, active compounds read high
In short: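 Mutant yeast screening strain plus compound; vehicle-treated cultures serve as the 0% inhibition reference.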

[6] = NCI Yeast Anticancer Drug Screen. Data for the mlh1 rad18 strain (AID 175); conditions: S. cerevisiae mlh1 rad18 strain growth inhibition; at 50.0 µM; active compounds read high
In short: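 Compound-treated yeast growth, normalised to vehicle controls. Strain bears defined DNA repair mutations.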

Measured: growth inhibition

CCOC(=O)/C(=C/c1cn(C(C)=O)c2ccccc12)P(=O)(OC)OC
inactive: [1] -28.9% | [2] -4.1% | [3] -1.15% | [4] 13.8% | [5] 5.75% | [6] -15.8%

CCCO/N=[N+](\[O-])N(CC)CC
inactive: [1] -7.7% | [2] -17.4% | [3] 7.5% | [4] 13.8% | [5] -0.8% | [6] -1.45%

O=C(O)/C(=C/c1ccc([N+](=O)[O-])cc1)c1ccc([N+](=O)[O-])cc1
inactive: [1] 6.9% | [2] -4% | [3] 2.05% | [4] -35.4% | [5] -1.7% | [6] 1.55%

COc1cc([C@H]2Oc3cc([C@H]4Oc5cc(O)cc(O)c5C(=O)[C@@H]4O)ccc3O[C@@H]2CO)ccc1O
inactive: [1] 3.15% | [2] 0.55% | [3] 11.8% | [4] -36.4% | [5] 15.5% | [6] 6.05%

CCCCn1cnc2c(=S)nc[nH]c21
inactive: [1] -2.7% | [2] -1.9% | [3] -6.35% | [4] -11.6% | [5] -1% | [6] -0.95%

CCOc1ccc(-c2cc(-c3ccc(OCC)cc3)cc(-c3ccc(OCC)cc3)c2)cc1
inactive: [1] -2.05% | [2] -9.7% | [3] 1.3% | [4] -7.2% | [5] -5.05% | [6] -2.85%

O=S=Nc1ccc([N+](=O)[O-])cc1Cl
inactive: [1] 5.7% | [2] -1.15% | [3] -2.9% | [4] -33.6% | [5] 10.7% | [6] 16.6%

CC1OC(n2ccc(NC(=O)c3ccc(NC(=O)C(C)(N)CO)cc3)nc2=O)CCC1OC1OC(C)C(N(C)C)C(O)C1O (centres undefined)
inactive: [1] 30.4% | [2] -0.8% | [3] 6.05% | [4] 6% | [5] 1.75% | [6] 28.8%

CC(=O)OC1CCC2(C)C(=CCC3C2CCC2(C)C(/C(C)=N/NC(N)=O)CCC32)C1 (centres undefined)
inactive: [1] 14.4% | [2] -2.8% | [3] -0.1% | [4] -39.6% | [5] -0.6% | [6] -0.5%

Cc1ccc(C(=O)C(c2nc3n(c2O)/C(=N/C(=O)Nc2ccc(Cl)cc2)N=N3)c2nc3n(c2O)/C(=N/C(=O)Nc2ccc(Cl)cc2)N=N3)cc1
inactive: [1] -44.1% | [2] -29.2% | [3] -27.2% | [4] -39% | [5] -29.1% | [6] -25.4%

CC1C(=O)C(O)CC2C1(C)CCC1C2(C)CCC2(C)C3CC(C)(C)CCC3(C)CCC12C (centres undefined)
inactive: [1] -7.2% | [2] -2.6% | [3] -6.45% | [4] 1.2% | [5] 5.45% | [6] -4.7%

COC(=O)CCNC(C(=O)O)C(C)(C)SCCC(=O)OC (centres undefined)
inactive: [1] -18.6% | [2] -19.1% | [3] -7.9% | [4] 24.5% | [5] 24.5% | [6] -20.4%

CC(C)Cn1cnc2c(Sc3c([N+](=O)[O-])ncn3C)nc(N)nc21
inactive: [1] 7.95% | [2] -14.1% | [3] -13.2% | [4] -1.4% | [5] 2.1% | [6] 7.15%

CC(C)(Oc1ccc(/C=C/C(=O)c2ccccc2)cc1)C(=O)Nc1c(Cl)cccc1Cl
inactive: [1] -6.6% | [2] -46.6% | [3] -3.15% | [4] -65.5% | [5] -13.1% | [6] -1.45%

CCN1CCNC(=O)C1c1ccccc1 (centres undefined)
inactive: [1] -9.3% | [2] 16.1% | [3] -17.2% | [4] 1.35% | [5] -1.1% | [6] 1.05%

C1CCC(C2CCCC[N-]2)[N-]C1.C1CCC(C2CCCC[N-]2)[N-]C1.O=C(O)C(=O)O.[Ru+4] (centres undefined)
inactive: [1] 31.8% | [2] 9.4% | [3] 16.2% | [4] 11.8% | [5] -3.25% | [6] 7.9%

CC(=O)O[C@H]1CC[C@]2(C)C3CC[C@]4(C)C([C@H](C)CCCC(C)C)CCC4[C@]3(/C=N/O)n3c(=O)n(-c4ccccc4)c(=O)n3[C@]2(/C=N\O)C1 (some centres undefined)
inactive: [1] 28% | [2] 35.2% | [3] 28.8% | [4] 9.7% | [5] 38.9% | [6] 45.4%

COc1cccc(C=NC23CC4CC(CC(C4)C2)C3)c1
inactive: [1] -22.2% | [2] -3.15% | [3] 3.65% | [4] -0.9% | [5] 6.85% | [6] -6.8%

NC1=NC(=O)N(C2CC(O)C(COP(=O)(O)O)O2)C(I)C1 (centres undefined)
inactive: [1] 31.9% | [2] 0% | [3] 12.9% | [4] -28.6% | [5] -0.6% | [6] 13.2%

C[C@@]12CCC(=O)c3coc(c31)C(=O)c1cc3c(cc12)C(=O)C=CC3=O
active: [1] 92% | [2] 93.2% | [3] 93.2% | [4] 91.4% | [5] 92.2% | [6] 91.9%

CCCCCCCCCCCCCCC(CCCCCCCCCCCCCC)c1ccccc1
inactive: [1] 38.4% | [2] -1.25% | [3] 11.6% | [4] -29.4% | [5] -2.65% | [6] 12.2%

COC(=O)c1cncn1C1CC1
inactive: [1] 8.25% | [2] -7.1% | [3] -3.2% | [4] -58.5% | [5] -2.95% | [6] -8.2%

CCCCC1(CCO)C(=O)N=C(N)NC1=O (centres undefined)
inactive: [1] -15% | [2] -3.85% | [3] -8.05% | [4] -22.9% | [5] -5.6% | [6] -15.8%

Cc1ccc(S(=O)(=O)NC(=O)NCCCS(C)=O)cc1 (centres undefined)
inactive: [1] -3.5% | [2] -6.5% | [3] 6.8% | [4] -7.8% | [5] 2.9% | [6] 10.3%

O=C(/C=C/CBr)NC(Cc1ccccc1)C(=O)O (centres undefined)
inactive: [1] -1.45% | [2] -8.6% | [3] -18.1% | [4] -4% | [5] 15.6% | [6] -4.2%

FC(F)(F)c1cccc(NC(=S)N2CCOCC2)c1
inactive: [1] 0.35% | [2] -2% | [3] 1.05% | [4] -4.2% | [5] 0.3% | [6] -11.7%

COC(=O)CC1(O)C=CC(=O)c2ccccc21 (centres undefined)
inactive: [1] 2.35% | [2] -6.65% | [3] -3.8% | [4] -25.9% | [5] 44% | [6] -5.7%

CO/N=C1C=C/C(=N\OC)C\1
inactive: [1] 10.7% | [2] -28.2% | [3] 0.5% | [4] 7.55% | [5] -19.1% | [6] 0.8%

FC(F)(F)c1cc(Cl)c2ccc3ccccc3c2n1
inactive: [1] 8.65% | [2] 5.3% | [3] 1.9% | [4] -62.4% | [5] 3.65% | [6] -12.8%

CC12CC(=O)OC(C1)C(=O)c1ccccc12 (centres undefined)
inactive: [1] 8.9% | [2] 16.1% | [3] 2.85% | [4] 4.45% | [5] 1.7% | [6] -3.15%

CC(=O)Nc1ccc(NC(=O)c2cccc3ccccc23)cc1
inactive: [1] -5.1% | [2] 13% | [3] 13.8% | [4] -12.8% | [5] 35.4% | [6] 32.1%

c1ccc(CSC2(SCc3ccccc3)CCCC2)cc1
inactive: [1] -7.3% | [2] -19.3% | [3] -22.6% | [4] 11.8% | [5] -1.1% | [6] -4.45%

CSc1ccc(NC(=O)Nc2cc(C)ccn2)cc1
inactive: [1] 5.8% | [2] -11.1% | [3] -45.7% | [4] -37.8% | [5] -61% | [6] 10.6%

COc1ccc(C(C)S(=O)(=O)c2ccccc2)cc1OC (centres undefined)
inactive: [1] 6.2% | [2] 8.8% | [3] -2.9% | [4] -5.9% | [5] 6.1% | [6] 5.5%

CNc1ccc(C)cc1S(=O)(=O)c1ccccc1[N+](=O)[O-]
inactive: [1] 65.5% | [2] 42.5% | [3] 58.1% | [4] 29.2% | [5] 47.1% | [6] 16.1%

Nc1cccc(OCC2CCCN3CCCCC23)c1 (centres undefined)
inactive: [1] 20% | [2] -17.9% | [3] 4.9% | [4] 2.45% | [5] 6.05% | [6] -64.8%

Nc1nc(F)nc2c1ncn2C1OC(CO)C(O)C1O (centres undefined)
inactive: [1] -10.3% | [2] 2.25% | [3] 8.25% | [4] 0.1% | [5] 2.15% | [6] -12.2%

COc1ccc(/C=C/c2c([N+](=O)[O-])c(=O)n(C)c(=O)n2C)cc1
inactive: [1] -14.7% | [2] 0.95% | [3] -3.1% | [4] 16.1% | [5] 2.65% | [6] -10.2%

CC(=O)O[C@]12CCCC1C1(O)C(O)CCCC12 (some centres undefined)
inactive: [1] -30.7% | [2] -50.1% | [3] -72.3% | [4] -9.55% | [5] -30.6% | [6] -34.6%
